# Data taken from ChEMBL document CHEMBL4513216, “Probing the Open Global Health Chemical Diversity Library for Multistage-Active Starting Points for Next-Generation Antimalarials” (ACS Infect Dis, 2020).
# Out of some 69,000 compounds screened, about 8,600 (12%) showed an effect of 50% or more. The list comes from a sample in which strong results are over-represented; it also holds similar structures and randomly drawn compounds.
# Tested on: Plasmodium berghei
# Test: Screen against P. berghei liver stage (PbLuc), transformed with Luciferase, at 10uM
# Type: functional, HepG2
# Settings: tested at 10 uM
row,Compound,INHIBITION [%]
1,CC(=O)CCCC(=O)N(Cc1ccsc1)CC(C)C,35
2,CCC(NCCn1cc(C)cn1)C(=O)Nc1cc(C)on1 (centres undefined),35.4
3,O=C(NC1CCN(CC2CC2)C1)N1CCC(OC2CCCCC2)CC1 (centres undefined),74
4,COCc1cccc(CNC(=O)CNc2ccccc2C(C)=O)c1,11.4
5,CCOCCNC(=O)CCC1CCCO1 (centres undefined),42.1
6,CCS(=O)(=O)N1CCc2cc(C(=O)NC)c(N(C)C)nc2CC1,19.8
7,Cc1cccc(OCCC(=O)N(C)CCNS(C)(=O)=O)c1C,7.11
8,CC(C)NC(=O)c1ccc2c(c1)nc1n2CCN(Cc2ccccc2)C1,33.3
9,O=C(c1ccc(=O)[nH]c1)N1CCC(Oc2cccc(C(F)(F)F)c2)CC1,50.1
10,Cc1nc(C)n(CC2CCCN2Cc2nc(-c3ccsc3)no2)n1 (centres undefined),46.8
11,CS(=O)(=O)CCCSc1n[nH]c(-c2ccc3c(c2)CCC3)n1,-18.8
12,COc1ccc(CC2CN(Cc3cncn3C)CCO2)cc1 (centres undefined),47.1
13,CCS(=O)(=O)N1CCOC2(COCCN(C(C)=O)C2)C1 (centres undefined),18.7
14,CCOC1COC2(CCN(Cc3ccc(C)cc3)CC2)C1 (centres undefined),17.4
15,O=C(c1ccco1)N1CCN2C[C@H](Oc3cncnc3)C[C@H]2C1,-5.63
16,O=C(NCc1cccnc1OCC(F)(F)F)N1CCOCC1,69.3
17,CN(c1ccc(C(=O)NCCCN2CCOCC2)c(Cl)c1)S(C)(=O)=O,46.8
18,Cc1nc(C)n(CC2CN(Cc3cccc4ccccc34)CCO2)n1 (centres undefined),37.4
19,CCN(c1cc(C)cc(C)c1)S(=O)(=O)c1cc(C(=O)O)cs1,42.9
20,CC(=O)N1[C@H](Cn2cncn2)C[C@@H]2CN(Cc3ccncc3)CC[C@@H]21,55.9
21,COc1ccc(C(=O)NCc2ccc(C(=O)O)o2)cc1,10.6
22,Cc1ccc(CN2CC[C@@H]3[C@H]2CCC(=O)N3Cc2ccncc2)s1,68.4
23,CC(C)CC(=O)NCCCc1cc(N)n(-c2ccccc2)n1,16.6
24,c1cnc(-c2nc(CN3CCC(c4ccn[nH]4)CC3)cs2)nc1,12.8
25,CCC(C)N(Cc1sccc1C)C(=O)c1cnc[nH]1 (centres undefined),9.41
26,CC(NC(=O)CCn1cccn1)c1cn(-c2ccccc2)nn1 (centres undefined),-15.5

row,Compound,INHIBITION [%]
1,CN(C)c1ccccc1C(=O)N1CCOC2(CNCCOC2)C1 (centres undefined),8.53
2,CCN1CCC[C@@H]1CNC(=O)c1cc(COc2ccccc2)[nH]n1,33.4
3,O=C1CCCN1Cc1nnc2n1CCN(Cc1ccco1)CC2,-8.23
4,Cc1noc([C@H]2CC[C@@H]3[C@@H](CCN3S(=O)(=O)C3CC3)O2)n1,-6.23
5,Cc1cc(N2CCN(Cc3ccccc3)CC(O)C2)cc(C)n1 (centres undefined),36.8
6,COc1ccnc(N2CCC3(CCCN(CC4CC4)C3=O)C2)n1 (centres undefined),30.3
7,Cc1cnccc1CN1Cc2ccccc2OC2(CCC(CO)CC2)C1 (centres undefined),41.2
8,OCCn1cc(CN2CCN(CCOc3ccccc3)CC2)cn1,37.5
9,CCn1nc(C)cc1C(=O)NCc1noc(C(C)(C)C)n1,27.5
10,CC(C(=O)NCCCN1CCOCC1)n1cncn1 (centres undefined),-22.9
11,COc1ccc(CC(=O)N2CCCC(n3cc(C)cn3)C2)c(OC)c1 (centres undefined),7.08
12,CCCn1c(C)c(CC(=O)NCC(N)=O)c2c1CC(C)(C)CC2=O,-13.3
13,Cc1cccc(CN2CCC3(CCCN(CC(=O)N(C)C)C3)C2)n1 (centres undefined),51.2
14,CN(C)S(=O)(=O)NC1CCCc2c1cnn2-c1ccc(C(C)(C)C)cc1 (centres undefined),58.8
15,O=C(Cc1ccsc1)N1CCOC(c2nc(-c3ncccn3)no2)C1 (centres undefined),21.9
16,CC(C)C1CN(c2cccc(C#N)n2)CCCN1CC1CC1 (centres undefined),33.9
17,CN1CCN(C=C2N=C(c3cc(-c4ccccc4F)n[nH]3)ON2)CC1,49.4
18,O=C(NCCN1CCOCC1)c1ccn(COc2ccc(F)cc2)n1,-8.9
19,CCOc1cc(C(=O)N2CCOCC2)cc2occc12,36.6
20,CCO[C@@H]1CCN(C(=O)c2cnc(C)cn2)[C@@H]1Cc1cnn(C)c1,53.2
21,Cc1cc(NCCc2c[nH]cn2)nc(-c2cccnc2)n1,-14.1
22,O=C(c1cnco1)N1CCCC(Cc2nccs2)C1 (centres undefined),26.9
23,CN(Cc1nccn1CC(F)(F)F)C(=O)c1cccc(N(C)C)c1,-15.7
24,O=C1CCC(c2nc(C3CCN(C(=O)C4CC4)CC3)no2)N1 (centres undefined),14
25,CCn1c(NCc2cccnc2)nc2c(C)nn(C)c2c1=O,-9.73
26,O=C(Nc1ccnc(OC2CCOC2)c1)c1ccccc1Cl (centres undefined),65.3

row,Compound,INHIBITION [%]
1,Cc1cc(C)cc(C(C)NC(=O)c2ccc(CS(C)(=O)=O)o2)c1 (centres undefined),54.3
2,CN(Cc1nnn(CC2CCC2)n1)C(=O)c1ccccc1,-19.1
3,CCCN1Cc2ccccc2NC(=O)C12CCNC2 (centres undefined),38.3
4,CCN(C)[C@H]1CN(C(=O)c2cccc(N3CCS(=O)(=O)CC3)c2)C[C@@H]1O,8.74
5,Clc1ccccc1C1CN(CCc2ccncc2)CCO1 (centres undefined),29.1
6,CCOc1cc2c(cc1CN1CCC3(CCCNC3=O)C1)CCC2 (centres undefined),41.2
7,Cc1nc(C)n(CC2CCCN(Cc3noc(C)n3)C2)n1 (centres undefined),56.6
8,O=C(Cn1ccc2cc(Br)ccc21)NC[C@@H]1CCCN2CCCC[C@H]12,58.3
9,COCC(c1cccc(C(F)(F)F)c1)N(C)C(=O)c1cccnc1 (centres undefined),-34.5
10,CCCc1nc(N2CCC(CCO)CC2)c2cnn(C)c2n1,60
11,Cn1nc2c(cc1=O)CN(CCOc1ccccc1C#N)CC2,74.8
12,CCc1nc(N2CCCC(CCCOC)C2)c2cnn(C)c2n1 (centres undefined),49.4
13,CNc1cc(CNC(=O)c2ccncc2)nc(-c2ccncc2)n1,4.08
14,CCn1nc(C)c(-c2cncn2CCN(C)C2CCCC2)c1C,27.6
15,CCOC(=O)c1cnn(-c2cc(Oc3ccccc3)ncn2)c1N,-10.9
16,c1ccc2c(c1)CN(c1ncnc3c1CCNC3)CCO2,25.9
17,CN(CCCOc1ccccc1Cl)C(=O)CN1CCCCCC1=O,21.2
18,O=C(c1cccnc1)N1CCC(Oc2cccc(C(F)(F)F)c2)CC1,27.6
19,CC(c1cc(O)nc(NC2CCCC2)n1)n1ncc2ccccc2c1=O (centres undefined),4.8
20,O=C(C1CCOC1)N1C[C@H]2CN(Cc3cccnc3)C(=O)[C@H]2C1 (some centres undefined),17.7
21,O=C(C[S+]([O-])Cc1ccc(F)cc1Cl)N1CCc2sccc2C1 (centres undefined),-3.96
22,Cc1nc(CC(=O)NCCNc2nccc(C(F)(F)F)n2)cs1,22.6
23,Cn1ccnc1C(NCc1csc(Br)c1)c1ccccc1 (centres undefined),51.6
24,Cc1nc(-c2ccc(S(=O)(=O)N3CCCCC3)cc2)co1,6.09
25,NC(=O)c1ccc(N2CCCCC2)c(NC(=O)c2ccc(F)cc2F)c1,89.1
26,Cc1noc(C2CCN(C(=O)Nc3ccc(N(C)C)nc3)CC2)n1,24.95

row,Compound,INHIBITION [%]
1,CC1CN(C(=O)CN(Cc2ccco2)Cc2cccs2)CCO1 (centres undefined),-19.9
2,CC1(C)CC(N(Cc2ccccc2)Cc2c[nH]cn2)CC(C)(C)N1,13.2
3,O=C(C1CCCC1)N1CCC(C2CCN(Cc3ccc(Cl)cc3)C2)CC1 (centres undefined),67.3
4,COc1ccc(S(=O)(=O)Nc2cnc(N(C)C)nc2)cc1,40.6
5,Cc1nc2cc(=O)[nH]n2c(C)c1CC(=O)NCc1ccc(C#N)cc1,41.2
6,CCn1nnc2c1C(COC)CN(Cc1cccs1)C2 (centres undefined),-0.113
7,COc1cccc([C@H]2CN(C(=O)c3noc4c3CCCC4)C[C@@H]2N)c1,31.4
8,Cn1nc(C2CN(C(=O)c3cccnc3)C2)c2nccnc21,32.8
9,Cc1ccc2c(n1)N(CCN(C)C)CCN(Cc1c(C)noc1C)C2,42.6
10,CCOCCCNC(=O)C1CCC(=O)N(CCc2ccc(Cl)cc2)C1 (centres undefined),16.3
11,CN(C)C(=O)CN1CC[C@]2(CN(CC3CC3)C[C@H]2c2ccccc2)C1=O,26.5
12,O=C(c1cc[nH]n1)N1CC[C@@H]2CN(Cc3ccncc3)S(=O)(=O)[C@@H]2CC1,26.5
13,N#CC1(C(=O)N2CCCN(Cc3cscn3)CC2)CCCCC1,-54.6
14,COc1cc(C(=O)Nc2nc(C)no2)ccc1OC(F)F,81.1
15,Cc1ccsc1CNCc1c(C(C)C)nn(C)c1N1CCOCC1,9.52
16,CC1CN(C(=O)NCc2cccc(C#N)c2)CCN1CC(F)(F)F (centres undefined),19
17,COCCC(=O)N1CCC(c2ccc3c(NC(C)C)n[nH]c3n2)C1 (centres undefined),-36.4
18,COCC(Nc1nc(N(C)C)nc2c1CCNCC2)c1ccccn1 (centres undefined),34.9
19,CS(=O)(=O)N1C[C@H](NC(=O)c2ccno2)[C@@H]2OCCC[C@@H]21,38.5
20,N#Cc1ccc(N2CCCC3(CCN(c4cncnc4)C3=O)C2)nc1 (centres undefined),65.7
21,COCCN1C(=O)c2ccc(C(=O)NCCc3c[nH]cn3)cc2C1=O,68.4
22,COC(=O)c1cccc(S(=O)(=O)NCc2cccnc2N(C)C)c1,13.3
23,O=C(NCc1cccnc1)[C@H]1CC[C@@H]2[C@@H](CCN2c2ncccn2)O1,74.2
24,CN(C)CC1CCCCN1C(=O)c1ccc(N2CCOCC2)cc1 (centres undefined),23.4
25,Cc1cccc(OCC(O)CN2CCN(c3nccs3)CC2)c1 (centres undefined),77.4
26,CC(C)N1CCOC(Cc2nn3c(Cc4ccccc4)nnc3s2)C1 (centres undefined),45.5
